Data reported in PubChem BioAssay AID1009 (NMMLSC, 2008).
About 200 (0.11%) of roughly 190,000 compounds were called active. No stated cut-off is given here; in the data, active means inhibition above about 40%. This excerpt belongs to a sample that is enriched for actives.

biological target: Induced myeloid leukemia cell differentiation protein Mcl-1 (Homo sapiens) (UniProt Q07820); test: inhibitors of Bim peptide binding to Mcl-1, primary screen, biochemical, bead-based flow cytometry, multiplex (AID 1009); conditions: Bim peptide-Mcl-1 binding, at 10 µM, active compounds read high;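 further: 0% = no compound tracer wells and 100% = peptide blocker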
Sequence (Q07820 whole entry, looked up): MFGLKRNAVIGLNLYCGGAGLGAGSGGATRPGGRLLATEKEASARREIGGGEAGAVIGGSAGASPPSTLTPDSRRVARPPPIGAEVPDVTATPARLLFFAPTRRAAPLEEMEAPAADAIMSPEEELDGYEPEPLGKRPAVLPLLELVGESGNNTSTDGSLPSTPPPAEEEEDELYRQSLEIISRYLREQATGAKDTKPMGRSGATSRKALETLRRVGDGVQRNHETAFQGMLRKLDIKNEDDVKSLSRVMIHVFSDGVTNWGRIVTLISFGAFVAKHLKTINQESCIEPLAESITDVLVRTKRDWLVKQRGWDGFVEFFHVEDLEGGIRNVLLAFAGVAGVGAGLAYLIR

inhibition, active:
Cc1ccc(S(=O)(=O)NC(=O)COc2ccccc2C)cc1 51%
Cc1ccc(S(=O)(=O)N(C)CC(=O)N2CCc3ccccc32)cc1 41%

inhibition, inactive:
CCO[C@H]1OC(C(=O)N2CCCCCCC2)=C[C@@H](c2ccc(C(F)(F)F)cc2)[C@@H]1CCCO -4%
CCN(CC)c1ccc(C(=O)N/N=C(\C)c2cccc(OC)c2)cc1 1%
Cc1[nH]c2ccccc2c1SCC(=O)Nc1nccs1 -1%
CN(CC(=O)NC1CCCC1)S(=O)(=O)c1cnc[nH]1 -8%
CC(=O)N1CCN(S(=O)(=O)c2ccc(C)c([N+](=O)[O-])c2)C1C(C)C (configuration not stated) 0%
CC(C)(C)NC(=O)c1ccc(Cn2cc(C(F)(F)F)ccc2=O)cc1 -1%
COc1cc(NC(=S)N2CCCC(C)C2)c(OC)cc1Cl (configuration not stated) -5%
CCOC(=O)c1ccc(NNC(C)=O)c([N+](=O)[O-])c1 -1%
CC(=O)N1CCN(S(=O)(=O)c2c(F)cc(F)c(Cl)c2F)CC1 -1%
CC(C)C(=O)NCc1cc(-c2ccc(Cl)cc2)no1 -2%
Cc1ccc(S(=O)(=O)NCC(=O)OCC(=O)N2CCc3ccccc32)cc1 -6%
Cc1cc(=O)oc2c1c(C)nn2-c1ccc(Cl)cc1 2%
CCOC(=O)Cc1ncccc1C(=O)Nc1ccc(OC(F)(F)F)cc1 -7%
COc1ccccc1NC(=O)C[n+]1ccccc1 0%
CCOC(=O)/C(C#N)=C/c1ccc(N2CCCCC2)cc1 0%
CCOC(=O)c1sc(=NC(=O)/C=C/c2cccs2)n(C)c1C 3%
CC(=O)Nc1ccc(NC(=S)NC(=O)c2ccc([N+](=O)[O-])c(C)c2)cc1 2%
O=C(Nc1ccc2oc(-c3ccccc3F)nc2c1)c1ccco1 -3%
CC(NC(=O)CC1SC(N)=NC1=O)c1ccccc1 (configuration not stated) -7%
CSc1ccc(CN2C(=O)NC3(CCCCCC3)C2=O)cc1 3%
COC(=O)CNC(=O)c1ccc(OC2CCN(C(=O)C3CC3)CC2)cc1 -2%
COCCNC(=O)NC(=O)COC(=O)C1(c2ccc(Cl)cc2)CC1 0%
O=C(O)Cc1ccc(NCc2ccccc2Cl)cc1 -2%
Cc1ccc2c(c1)C1CN(C)CCC1N2C(=S)Nc1ccc(OC(F)F)cc1 (configuration not stated) -1%
CCC(=O)NCc1cc(-c2nn(C)c(=O)c3ccccc23)ccc1OC -1%
COc1cccc(NC(=O)CS(=O)(=O)c2cn(CC(=O)N3CCOCC3)c3ccccc23)c1 1%
O=C(COC(=O)CCCSc1nc2ccccc2[nH]1)Nc1ccc(Oc2ccccc2)cc1 2%
Cc1ccc(C(=O)O)cc1N1C(=O)CCCC1=O 0%
O=C(/C=C/c1ccc([N+](=O)[O-])cc1)NCCSCc1ccco1 -5%
CCCc1nc2c([nH]1)C(c1cccnc1)C(C#N)=C(N)O2 (configuration not stated) -3%
CCCCN(CC)CCNC(=O)CCNC(=O)Cn1ccc2ccccc2c1=O -4%
CC(=O)NC(NC(=S)Nc1c(C)n(C)n(-c2ccccc2)c1=O)C(Cl)(Cl)Cl (configuration not stated) 0%
CCCn1c(C(O)c2ccc(OCC)cc2)nc2ccccc21 (configuration not stated) 0%
CCOC(=O)CN1CCC(c2ccccc2)CC1 2%
CC1(C)CC(=O)C(C2c3ccccc3S(=O)(=O)c3ccccc32)C(=O)C1 -1%
CCN(CC)C(=O)C(=O)c1cn(CC(=O)NCc2ccc3c(c2)OCO3)c2ccccc12 0%
c1ccc2sc(NN=C3CCCC3)nc2c1 0%
COc1ccc(CC2(CO)CCN(Cc3cnn(C)c3)CC2)cc1 8%
NS(=O)(=O)c1ccc(NC(=O)COC(=O)c2ccco2)cc1 1%
O=C(COc1nc2ccccc2nc1N1CCOCC1)NCC(F)(F)F -3%
CN(C)c1ccc(/C=N\S(=O)(=O)c2ccccc2)cc1 -6%
Cc1cccc(C(=O)OCC(=O)NCC(C)C)c1O 4%
Cc1nnsc1C(=O)N/N=C/c1cccc(C(F)(F)F)c1 -2%
COc1cccc(NC(=O)C(Sc2nc3ccccc3c(=O)n2CC(C)C)c2ccccc2)c1 (configuration not stated) -1%
O=C(CCSc1ccccc1)N1CCN(c2ccccc2F)CC1 -2%
O=C(/C=C/c1ccccc1)Oc1coc(CSc2ncccn2)cc1=O 0%
N#C/C(=C\c1ccc(-c2cccc([N+](=O)[O-])c2)o1)C(=O)NCCN1CCOCC1 0%
Cc1cc(NC(=O)CN2C(=O)NC(CCc3ccccc3)C2=O)no1 (configuration not stated) -1%
Cc1ccc2c(CC(=O)NCc3cccs3)coc2c1 -3%
CCCCn1nc(C(=O)OCC(=O)Nc2sccc2C(N)=O)c2ccccc2c1=O -1%
O=S(=O)(c1ccc(F)cc1)N1CCN(C(=S)NCc2ccco2)CC1 -6%
COc1ccc(N(CC(=O)Nc2ccc(C)cc2C)S(=O)(=O)c2ccccc2[N+](=O)[O-])c(OC)c1 4%
COCCn1c(=NC(=O)c2ccccc2[N+](=O)[O-])sc2cc(S(C)(=O)=O)ccc21 -2%
COc1ccc(C(=O)C2CCCN(Cc3cccn3-c3ccccn3)C2)c(C)c1 (configuration not stated) 0%
O=c1cc(CO)oc(C(Nc2cccc([N+](=O)[O-])c2)c2ccccn2)c1O (configuration not stated) -4%
COc1cccc(NC(=O)COC(=O)CCOc2ccccc2OC)c1 0%
Cc1ccc(C)c(Cn2cnc3c(oc4ccccc43)c2=O)c1 -1%
Cc1ccc2[nH]cc(CCCN3C(=O)c4ccccc4C3=O)c2c1 -3%
Cc1nc(N2CCC(C)CC2)c2c(C)c(C(=O)Nc3cc(F)ccc3C)sc2n1 -1%
CCOC(=O)c1cc2c(nc1NC(=S)Nc1ccccc1)CC(C)(CC)OC2 (configuration not stated) -5%
COc1cccc(NC(=S)C(C#N)=C2N(C)c3ccccc3N2C)c1 -1%
COc1ccc(-c2nc(CN3CCN(c4ncccn4)CC3)c(C)o2)cc1C -2%
COc1cc(C2OC(c3cc(OC)c(OC)c(OC)c3)C(C)C2C)cc(OC)c1OC (configuration not stated) 0%
O=C(CC1SC(=Nc2ccccc2)N(Cc2ccccn2)C1=O)Nc1cccc(Cl)c1 (configuration not stated) 2%
CN(C)C(=O)c1cccn(Cc2cccc(C(F)(F)F)c2)c1=O 0%
O=C(CCN1C(=O)c2ccncc2C1=O)Nc1cc(F)ccc1F 0%
O=C(O)c1ccc2c3c(cccc13)C(=O)N(OS(=O)(=O)c1ccccc1)C2=O 1%
Oc1ccc(-c2nncn2-c2ccccc2)cc1 0%
COc1ccc(CN(C)C(=S)Nc2ccc(Cl)cc2Cl)cc1 1%
N#CCOc1ccc(C2=NO[C@@H]3[C@@H]4C[C@@H]([C@H]5C(=O)N(c6ccc7c(c6)OCO7)C(=O)[C@@H]45)[C@H]23)cc1 -7%
COC(=O)C1=C(C)N(C(C)c2ccccc2)C(=O)/C1=C\c1ccco1 (configuration not stated) -2%
CCCCC(CC)CNC(=O)C(=O)C1C(=O)Nc2ccccc21 (configuration not stated) -2%
CCOC(=O)c1sc2nc(C)nc(Nc3ccc(OC)c(OC)c3)c2c1C 3%
COc1ccc([N+](=O)[O-])cc1NC(=O)CC1SC(=Nc2cccc(C)c2C)N(/N=C(\C)c2ccc(C)cc2)C1=O (configuration not stated) -1%
CCC1(CC)NC(=O)N(Cc2nc3ccccc3s2)C1=O -2%
CC(C(=O)NCC1CCCCC1)N(C)Cc1cccc(Cl)c1 (configuration not stated) -1%
COc1ccccc1CNS(=O)(=O)c1ccc(C)cc1 -2%
O=C(c1ccc(OC2CCN(Cc3ccccn3)CC2)cc1)N1CCCCCC1 -4%
Cc1cc(NC(=O)CSCc2ccccc2C)no1 0%
COc1ccc(S(=O)(=O)NC(C)C)cc1C(=O)NC1CCCCC1 -1%
Cc1ccc(S(=O)(=O)/N=C(\N)c2ccc(F)cc2)cc1 0%
O=C(Cn1c2[n+](c3ccc(C(F)(F)F)cc31)CCCCC2)Nc1c(F)cccc1F 2%
CC(C)N(C)C(=O)CCc1nnc(CCc2c[nH]c3ccccc23)o1 -3%
COCC1CCCN(Cc2cn[nH]c2-c2cc3ccccc3o2)C1 (configuration not stated) -3%
COCCNC(=O)COc1ccccc1C 2%
C=CCC(CC=C)(C(N)=O)c1ccccc1 3%
Cc1ccc(S(=O)(=O)N(C)C)cc1NC(=O)COC(=O)C1COc2ccccc2O1 (configuration not stated) 3%
COc1ccc(NC(=S)Nc2ccc(S(N)(=O)=O)cc2)c(C)c1 -2%
O=C(Nc1ccc(F)cc1)C1CCN(C(=O)c2ccc([N+](=O)[O-])cc2)CC1 0%
O=C(NCCCN1CCOCC1)c1ccccc1NS(=O)(=O)c1ccc(F)cc1 3%
C=CCN(Cc1nc(-c2cc(OC)c3c(c2)OCO3)oc1C)C1CCS(=O)(=O)C1 (configuration not stated) -1%
Cc1ccc(C(=O)COC(=O)c2cccc(N3C(=O)c4c(C)nc5ccccc5c4C3=O)c2)cc1C -5%
CN1CCN(CCNC(=O)Nc2ccc([N+](=O)[O-])cc2)CC1 -3%
Cc1[nH]c2ccccc2c1/C=C(/C#N)C(=O)NC(C)C 0%
CCCOc1ccc(Cn2ccnc2)cc1[N+](=O)[O-] -1%
Cc1ccc(S(=O)(=O)Cc2cc(-c3ccc(Cl)cc3)no2)cc1 0%
O=C(NC(=S)NC1CCSC1=O)c1ccccc1F (configuration not stated) 0%
COc1cc(NC(=O)COC(=O)c2cnc(C)cn2)c(C)cc1[N+](=O)[O-] 0%
CCN1CCN(C(=O)CN(C)S(=O)(=O)c2ccc3ccccc3c2)CC1 0%
Cc1ccc(-c2ccc(/C=N/NC(=O)CN3CCOCC3)o2)cc1[N+](=O)[O-] -1%
O=C1CS(=O)CN1c1ccc(Oc2ccccc2)cc1 (configuration not stated) 0%
Cc1c(CCOC(=O)c2cc([N+](=O)[O-])ccc2Cl)sc[n+]1CCCCS(=O)(=O)[O-] -1%
Cn1cc(Cl)c(C(=O)NNC(=S)Nc2cccc(Cl)c2)n1 -1%
O=C(c1ccc(F)cc1)N1CCC(n2nnc3ccccc32)CC1 -2%
CCOC(=O)c1c(-c2cccc(N)c2)cn2ccccc12 0%
